# Measured values as given in ChEMBL document CHEMBL3988442, “University of Dundee, Small-Polar-MMV Screening Library” (2021).
# Target: T1, Aspartate--tRNA(Asp/Asn) ligase (Mycobacterium tuberculosis (strain ATCC 25618 / H37Rv)) (UniProt P9WFW3); further: in the data most compounds retested in dose-response had high values
# T1 sequence (whole entry): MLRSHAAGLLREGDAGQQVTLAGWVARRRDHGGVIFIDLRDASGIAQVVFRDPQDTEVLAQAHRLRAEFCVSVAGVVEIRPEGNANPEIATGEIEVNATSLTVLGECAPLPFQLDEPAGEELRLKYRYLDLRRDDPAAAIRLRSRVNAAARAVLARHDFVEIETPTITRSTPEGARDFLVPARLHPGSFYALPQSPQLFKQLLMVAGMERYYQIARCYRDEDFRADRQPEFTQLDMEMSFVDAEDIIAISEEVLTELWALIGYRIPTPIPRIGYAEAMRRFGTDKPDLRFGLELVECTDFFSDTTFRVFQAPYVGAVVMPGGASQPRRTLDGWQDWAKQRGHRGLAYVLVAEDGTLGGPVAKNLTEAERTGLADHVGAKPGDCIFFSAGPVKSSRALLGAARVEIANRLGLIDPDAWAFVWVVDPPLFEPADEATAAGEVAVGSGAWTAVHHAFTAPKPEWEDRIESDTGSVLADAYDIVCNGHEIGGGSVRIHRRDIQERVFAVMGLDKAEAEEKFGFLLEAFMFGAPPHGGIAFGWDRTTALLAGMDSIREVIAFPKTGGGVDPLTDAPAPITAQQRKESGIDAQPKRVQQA
# Experiment: Assay for Asp RNA synthetase-1 from Mycobacterium tuberculosis
# Format: functional
# Parameters: scale not given: direction of the effect not stated beside the values
# Conditions: 30 µM
row,Structure (SMILES),Percent Effect [%]
1,O=C(C1CCOCC1)N1CCO[C@H]2[C@@H](OCc3ccncc3)CC[C@@H]21,-4.8
2,O=C1CC[C@H]2[C@H](CCN2C(=O)C2CCOCC2)N1Cc1ccncc1,-6.47
3,COc1ccccc1CNC(=O)Cn1ncc2c1c(C)nn2C,-0.668
4,CCOc1ccc(C#N)cc1NCC(=O)Nc1cc(F)ccc1F,-5.91
5,c1ccc2c(N3CCCC3Cn3cccn3)ncnc2c1 (stereo not given),0
6,CC(C)Cc1noc(CN2CCN(C(=O)c3ccco3)CC2)n1,-0.114
7,CCc1nc(C2CCCN2C(=O)CCc2ccc3c(c2)OCO3)no1 (stereo not given),3.41
8,CC1CN(C)c2ccccc2CN1C(=O)CSc1ccncc1 (stereo not given),6.09
9,COCCCC1(CO)CCCN(CCS(C)(=O)=O)C1 (stereo not given),4.17
10,CCOc1ccc(CC(=O)N2CCN(c3nccn3C)CC2)cc1,5.09
11,Cc1cc(CN2CCOC(CN(C)c3cccnn3)C2)no1 (stereo not given),-2.36
12,Cc1nc(C)n(CC2CCCN2Cc2cn(-c3ccccc3)nn2)n1 (stereo not given),-2.81
13,Cc1cc(N2CCC(NC(=O)C3CC3)CC2)nc(-c2ccncc2)n1,0.463
14,OC(COCc1ccccc1Cl)CN1CC(n2cccn2)C1 (stereo not given),0.411
15,CN(Cc1ccc(F)cc1)C(=O)CN1CCOC(Cn2cncn2)C1 (stereo not given),3.63
16,Cc1noc2ncc(C(=O)N3CCCC3c3ccncc3)cc12 (stereo not given),-7.22
17,CN(C)C(=O)N1CCC2(CCCN(Cc3cnn(C)c3)C2)C1 (stereo not given),-0.168
18,Cc1ccc(C(=O)Nc2cn[nH]c2)cc1C,-2.79
19,CCn1cnnc1CNC(=O)NC(C)C(C)C (stereo not given),-2.43
20,Cc1ccc(-c2cc(CNC(=O)N3CCOC(C)C3)on2)cc1 (stereo not given),0.699

row,Structure (SMILES),Percent Effect [%]
1,CO[C@H]1CCN(Cc2cccc(C)n2)[C@@H]2CN(Cc3cccnc3)C[C@H]12,-0.57
2,CN(C)C(=O)N[C@@H]1CN(Cc2ccc3c(c2)OCO3)[C@@H]2CCCO[C@@H]21,-0.291
3,O=C(C1CCS(=O)(=O)C1)N1CCN(c2cnccn2)CC1 (stereo not given),0.204
4,CN(Cc1cncnc1)Cc1cn2c(n1)CN(C1CCOC1)CC2 (stereo not given),7.69
5,CC[C@@H]1N(Cc2ccsc2)CCC[C@]12CCC(=O)N2CCOC,-5.67
6,CCCC(=O)Nc1sc(C(=O)OCC)c(C)c1C#N,-1.82
7,Cc1nc(NC2CCCC2)cc(C2CCN2C(=O)c2ccccc2)n1 (stereo not given),-4.99
8,CC(C)c1noc(CCC(=O)NCC2CCOC2)n1 (stereo not given),-0.573
9,Cc1cc(N2CCN(CCO)CC2)nc(-c2ccncc2)n1,1.26
10,CCN1CCC(NC(=O)CN2CCc3c(nc(C4CC4)n3C)C2)CC1,-3.88
11,c1cnc(-c2nc(CN3CCCC(Cn4cncn4)C3)cs2)nc1 (stereo not given),-1.55
12,Cc1nc(O)c2nnn(C[C@H]3CCCN3C(=O)c3cccc(F)c3)c2n1,2.16
13,O=C(CCCc1nc2ccccc2[nH]1)N1CCCC(n2cccn2)C1 (stereo not given),0.834
14,CC(C)c1nc(C2CCCN(C(=O)Cc3cccnc3)C2)no1 (stereo not given),-2.44
15,c1ccc(OCC2CC3(CCN(c4ncccn4)CC3)CO2)nc1 (stereo not given),4.62
16,Cc1cnn(CC2CN(CC(=O)NCCc3cccs3)CCO2)c1 (stereo not given),-11.2
17,Cc1ccc(NC(=O)NCCCc2n[nH]c(N)c2C#N)cc1,1.26
18,Cc1cn(-c2ccccc2)nc1NS(=O)(=O)c1cc(C(=O)O)cs1,5.52
19,COCc1noc(C2(c3ccc(Br)cc3)CCOCC2)n1,0.524
20,CC(C)c1nn(C)c(N(C)C)c1CNCc1cccc(CN(C)C)c1,2.36

# Target: Shiga toxin 2 (Escherichia coli O157:H7) (UniProt P09385+P09386)
# Experiment: E. coli 0.157:H7 Shiga Toxin SOP - stx2 screening assay
# Format: functional
# Parameters: scale not given: direction of the effect not stated beside the values
# Conditions: 30 µM
row,Structure (SMILES),Percent Effect [%]
1,O=C(C1CCOCC1)N1CCO[C@H]2[C@@H](OCc3ccncc3)CC[C@@H]21,22.7
2,O=C1CC[C@H]2[C@H](CCN2C(=O)C2CCOCC2)N1Cc1ccncc1,-35.2
3,COc1ccccc1CNC(=O)Cn1ncc2c1c(C)nn2C,-20.2
4,CCOc1ccc(C#N)cc1NCC(=O)Nc1cc(F)ccc1F,5.62
5,c1ccc2c(N3CCCC3Cn3cccn3)ncnc2c1 (stereo not given),-23.1
6,CC(C)Cc1noc(CN2CCN(C(=O)c3ccco3)CC2)n1,-20
7,CCc1nc(C2CCCN2C(=O)CCc2ccc3c(c2)OCO3)no1 (stereo not given),6.69
8,CC1CN(C)c2ccccc2CN1C(=O)CSc1ccncc1 (stereo not given),-6.66
9,COCCCC1(CO)CCCN(CCS(C)(=O)=O)C1 (stereo not given),0.747
10,CCOc1ccc(CC(=O)N2CCN(c3nccn3C)CC2)cc1,-64.2
11,Cc1cc(CN2CCOC(CN(C)c3cccnn3)C2)no1 (stereo not given),18.5
12,Cc1nc(C)n(CC2CCCN2Cc2cn(-c3ccccc3)nn2)n1 (stereo not given),-8.85
13,Cc1cc(N2CCC(NC(=O)C3CC3)CC2)nc(-c2ccncc2)n1,-21.4
14,OC(COCc1ccccc1Cl)CN1CC(n2cccn2)C1 (stereo not given),29.1
15,CN(Cc1ccc(F)cc1)C(=O)CN1CCOC(Cn2cncn2)C1 (stereo not given),-0.222
16,Cc1noc2ncc(C(=O)N3CCCC3c3ccncc3)cc12 (stereo not given),-37.9
17,CN(C)C(=O)N1CCC2(CCCN(Cc3cnn(C)c3)C2)C1 (stereo not given),0.121
18,Cc1ccc(C(=O)Nc2cn[nH]c2)cc1C,16.5
19,CCn1cnnc1CNC(=O)NC(C)C(C)C (stereo not given),7.89
20,Cc1ccc(-c2cc(CNC(=O)N3CCOC(C)C3)on2)cc1 (stereo not given),9.22

row,Structure (SMILES),Percent Effect [%]
1,CO[C@H]1CCN(Cc2cccc(C)n2)[C@@H]2CN(Cc3cccnc3)C[C@H]12,-14.4
2,CN(C)C(=O)N[C@@H]1CN(Cc2ccc3c(c2)OCO3)[C@@H]2CCCO[C@@H]21,-7.65
3,O=C(C1CCS(=O)(=O)C1)N1CCN(c2cnccn2)CC1 (stereo not given),25.5
4,CN(Cc1cncnc1)Cc1cn2c(n1)CN(C1CCOC1)CC2 (stereo not given),-15.6
5,CC[C@@H]1N(Cc2ccsc2)CCC[C@]12CCC(=O)N2CCOC,7.49
6,CCCC(=O)Nc1sc(C(=O)OCC)c(C)c1C#N,7.46
7,Cc1nc(NC2CCCC2)cc(C2CCN2C(=O)c2ccccc2)n1 (stereo not given),-18.1
8,CC(C)c1noc(CCC(=O)NCC2CCOC2)n1 (stereo not given),-7.84
9,Cc1cc(N2CCN(CCO)CC2)nc(-c2ccncc2)n1,-27.4
10,CCN1CCC(NC(=O)CN2CCc3c(nc(C4CC4)n3C)C2)CC1,7.04
11,c1cnc(-c2nc(CN3CCCC(Cn4cncn4)C3)cs2)nc1 (stereo not given),20.5
12,Cc1nc(O)c2nnn(C[C@H]3CCCN3C(=O)c3cccc(F)c3)c2n1,-4.92
13,O=C(CCCc1nc2ccccc2[nH]1)N1CCCC(n2cccn2)C1 (stereo not given),3.01
14,CC(C)c1nc(C2CCCN(C(=O)Cc3cccnc3)C2)no1 (stereo not given),23.6
15,c1ccc(OCC2CC3(CCN(c4ncccn4)CC3)CO2)nc1 (stereo not given),-0.916
16,Cc1cnn(CC2CN(CC(=O)NCCc3cccs3)CCO2)c1 (stereo not given),6.55
17,Cc1ccc(NC(=O)NCCCc2n[nH]c(N)c2C#N)cc1,-18.4
18,Cc1cn(-c2ccccc2)nc1NS(=O)(=O)c1cc(C(=O)O)cs1,-40
19,COCc1noc(C2(c3ccc(Br)cc3)CCOCC2)n1,-0.633
20,CC(C)c1nn(C)c(N(C)C)c1CNCc1cccc(CN(C)C)c1,31.8
